PubChem BioAssay AID758 (NMMLSC, 2007)
About 110 (0.058%) of roughly 190,000 compounds were called active. Roughly 2% stayed inconclusive and do not appear here.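 Rule for the calls: active = fluorescent GTP binding to Rab7 beads changed by at least 20 points from the 100% baseline, either direction, mostly lower; inconclusive = compound itself probably fluorescent, or too few beads counted; inactive = the rest.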 This excerpt belongs to a sample that is enriched for actives.

Each compound was assayed on Rab7 GTPase wild type (dog), Bodipy-FL-GTP binding (assay: modulators of GTP binding to Rab7, primary screen, biochemical, wildtype, multiplex bead flow cytometry (AID 758;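 note: median green fluorescence of bound Bodipy-FL-GTP per Rab7 bead population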)). Details: GST-Rab7 beads, fluorescent GTP binding, at 10 µM, actives lie on both sides, untreated = 100%, excess cold GTP = 0%.

GTP binding activity (percent of control), inactive:
Cc1ccc(-c2cc(C(F)(F)F)n3ncc(C(=O)N4CCCCC4c4cccnc4)c3n2)cc1 (stereo unspecified) 97%, Clc1cccc(-c2nc(NCC3CCCO3)c3ccccc3n2)c1 (stereo unspecified) 96%, COc1ccc(-c2[nH]ncc2CN(C)Cc2cccnc2)c(F)c1 96%, Cc1cccc(NS(=O)(=O)c2ccc(C)c(C(N)=O)c2)c1 102%, Cc1ccc(CSc2nc3[nH]ncc3c(=O)[nH]2)cc1 93%, COc1ccccc1N1CCN(c2ccc([N+](=O)[O-])nc2)CC1 104%, CCOc1c(CNCc2ccc(C(=O)O)cc2)cccc1OC 103%, Cc1ccccc1OCCC(=O)OCC(=O)NC(C)c1ccccc1 (stereo unspecified) 95%, CCN(CC)CCNS(=O)(=O)c1ccc(/C=C/C(=O)O)cc1 98%, Cc1ccc(NC(=O)C2(N3CCC3=O)CCCCC2)cc1 105%, Cc1nc([N+](=O)[O-])c(NCCCO)n1Cc1ccccc1 96%, Cc1ccc(C)c(Cn2nnc3c(=O)[nH]c(C(=O)Nc4ccc(F)cc4)nc32)c1 102%, CCN(CC)S(=O)(=O)c1ccc(OC(C)C)c(N)c1 107%, C=CCN(CC=C)S(=O)(=O)c1ccc(C(=O)Nc2sc3c(c2C(N)=O)CCCCC3)cc1 103%, CSc1ncccc1C(=O)NC1CCCCCC1 100%, O=C(CCC(=O)OCc1ccc(Cl)cc1)Nc1ccccc1 102%, CC(=O)c1c(C)[nH]c(C(=O)OCC(=O)NCCC(C)C)c1C 95%, CSc1ccc(CN2C(=O)NC3(CCCCCC3)C2=O)cc1 97%, CCOC(=O)CNC(=O)CSc1ccc2nnc(-c3cccnc3)n2n1 96%, O=C(c1cccc(S(=O)(=O)N2CCCC2)c1)N(Cc1ccco1)C1CCS(=O)(=O)C1 (stereo unspecified) 97%, Cc1nnc(SCC(=O)NNC(=O)c2ccc(Cl)cc2)n1CC1CCCO1 (stereo unspecified) 100%, Cc1c(C(=O)O)nnn1-c1nonc1N 97%, CC1CCN(S(=O)(=O)c2ccc(S(=O)(=O)NCc3cccnc3)cc2)CC1 98%, CCc1ccc(/C=C2\SC(N3CCOCC3)=NC2=O)cc1 94%, COC(=O)c1ccc(COC(=O)c2cnccn2)cc1 105%, Cc1ccc(NC(=O)Cn2c(=O)n(CCC(=O)NC3CCN(Cc4ccccc4)CC3)c(=O)c3ccccc32)cc1 102%, CCOC(=O)/C(C#N)=C/c1cn(CCC(=O)O)nc1-c1ccc(Br)cc1 102%, O=C(O)CCCCOn1ccnc1 97%, CCc1ccc(CN(C)C(=O)CCc2nnc(-c3ccc(-c4ccccc4)cc3)o2)nc1 96%, c1ccc(Cc2cc[n+](Cc3ccccc3)cc2)cc1 106%, COc1ccc(/C=N/S(=O)(=O)c2ccccc2)cc1OC 97%, C[C@H](NC(=O)c1ccccc1Cl)C(=O)OCCOc1cccc(Cl)c1 94%, NS(=O)(=O)c1cccc(NC(=O)COC(=O)/C=C/c2ccco2)c1 94%, C/C(CC(=O)Nc1cccc(C(F)(F)F)c1)=N\NC(=O)C(=O)NCC(C)C 96%, O=C(CSc1ccc([N+](=O)[O-])cn1)Nc1ccc(N2CCOCC2)cc1 95%, COc1cccc(CN(C)CC(=O)Nc2ccccc2C(=O)Nc2ccccc2)c1 105%, C=CCN(Cc1nc(-c2cc(OC)c3c(c2)OCO3)oc1C)C1CCS(=O)(=O)C1 (stereo unspecified) 92%, COCCN(CCOC)S(=O)(=O)c1ccc(C(=O)Nc2nc3c(s2)CCc2ccccc2-3)cc1 99%, Cc1c(-c2cccc(Cl)c2)nc2ccccc2c1C(=O)OCC(=O)N(C)C1CCS(=O)(=O)C1 (stereo unspecified) 105%, Cc1cccc(N2CCN(c3ccc(NC(=O)/C=C\C(=O)O)cc3)CC2)c1 97%, CC(=O)c1cccc(NC(=O)[C@@H](NC(N)=O)C(C)C)c1 96%, CC(CC(=O)Nc1ccccc1)n1ccnc1 (stereo unspecified) 96%, CNC(=O)COC(=O)c1cc(-c2ccc(OC)cc2)nc2ccccc12 88%, NNC(=O)C1CC(O)CN1S(=O)(=O)c1ccc(Cl)cc1 (stereo unspecified) 96%, CCOC(=O)C1(CCOc2ccccc2)CCN(C(=O)c2cncs2)CC1 93%, O=C(NNC1=C(C(=O)C(F)(F)F)CCC1)c1ccncc1 106%, Cn1cnnc1SCC(=O)Nc1ccc(N2CCOCC2)cc1 98%, O=C(NNC(=S)NCc1ccco1)C(c1ccccc1)c1ccccc1 105%, COc1ccc(-c2nn(-c3ccccc3)cc2/C=C\C(=O)N2CCOCC2)cc1[N+](=O)[O-] 93%, Cc1ccc(NC(=O)c2ccc(Oc3ncccn3)cc2)cc1 97%, S=C(NCCc1ccccc1)N1CCn2cccc2C1c1ccncc1 (stereo unspecified) 91%, CCc1nc2ccccc2c(C(=O)OC2CCCCC2=O)c1C (stereo unspecified) 99%, Cc1cccc(N2CCN(c3ccc(C(N)=O)cc3[N+](=O)[O-])CC2)c1C 95%, NS(=O)(=O)c1cccc(NC(=O)CN2CCCc3ccccc32)c1 93%, CC(OC(=O)c1ccccc1OCc1ccc(Cl)cc1)C(N)=O (stereo unspecified) 102%, CCN(CC)S(=O)(=O)c1ccc(NC(=O)c2cccnc2Cl)c(NC(=O)c2cccnc2Cl)c1 91%, Cc1ccc(NC(=O)CNCc2ccccn2)cc1S(=O)(=O)N(C)C 101%, COc1ccccc1-c1nc(SC)n[nH]1 97%, CN(C)/C=C(/C(=O)c1ccccc1Cl)S(C)(=O)=O 104%, Cc1cccc(C(=O)OCC(=O)NCC(C)C)c1O 96%, COC(=O)CCC(=O)N1CCCC(CO)(Cc2ccccc2)C1 (stereo unspecified) 98%, OCC1(Cc2ccccc2C(F)(F)F)CCN(Cc2cccc3cnccc23)CC1 96%, CCOCCCNCc1cc(Br)ccc1OCC 95%, CCOC(=O)C1(CC2CCCCO2)CCN(Cc2nc(-c3cccs3)oc2C)CC1 (stereo unspecified) 99%, CN(C)c1ccc(C2Nc3ccccc3C(=O)N2NS(=O)(=O)c2ccccc2)cc1 (stereo unspecified) 95%, Cc1ccccc1-n1nc(SCC(=O)O)sc1=S 99%
